# Screen size: about 2,300 compounds; about 1,200 (52%) were called active. Another 34% or so got no clear call; they are omitted. The call rests on the fitted dose curve; in most records, active means well fitted inhibition curve with a large enough effect; inconclusive means small, poorly fitted or top-dose-only effect, or effect the other way; inactive means no such curve, though single readings can be large or run the other way. So high a share suggests a set chosen from earlier hits. This is one part of the list.
# Assay: Confirmation screen for delayed death inhibitors of the malarial parasite plastid, 48 hour incubation; further: nearly all actives have a fitted effect of over 65% in size
# Details: P. falciparum-infected erythrocytes, luciferase growth; series mostly up to 28.7 µM; activity change, negative = inhibition: at the top concentration
# Procedure, shortened: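 Erythrocytes infected with luciferase-expressing P. falciparum (2% hematocrit, 0.1% parasitemia) incubated with compounds 48 hours at 37 C, 5% CO2, in RPMI/Albumax. Growth inhibition scored as reduced luminescence after detection reagent.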
# On the % scale 0 is the no-effect control and ±100 the full control effect; potency means the concentration at half of the fitted maximal effect.
Compound,Potency,"activity change, negative = inhibition"
C/C(=N\NC(=S)NCC(C)(C)C)c1cc(F)cc(F)c1O,11.2 µM (active),
COc1ccccc1NC(=O)c1oc2ccccc2c1NC(=O)C1CC1,8.91 µM (active),
COc1ccc(C(=O)NCCc2c[nH]c3ccccc23)cc1[N+](=O)[O-],,-4.64% (inactive)
COc1ccc(Cl)cc1NC(=O)C1Cc2cc(S(=O)(=O)N3CCCC3)ccc2N1C(C)=O (stereo not drawn),11.2 µM (active),
OCC1(CCOc2ccccc2)CCN(Cc2nc3ccc(F)cc3[nH]2)CC1,12.6 µM (active),
CSc1ccccc1NC(=O)CN1CCN(S(=O)(=O)c2ccccc2[N+](=O)[O-])CC1,14.1 µM (active),
COc1ccc(NS(=O)(=O)c2cc(OCC(N)=O)c(C)cc2Cl)cc1,7.08 µM (active),
CCCNC(=O)c1ccc(S(=O)(=O)c2ccc(OC)cc2)c([N+](=O)[O-])c1,7.94 µM (active),
COc1cc(/C=C2\CC(C(C)(C)C)C/C(=C\c3cc(OC)c(OC)c(OC)c3)C2=O)cc(OC)c1OC (stereo not drawn),5.01 µM (active),
O=C(Nc1ccccc1O)c1ccc([N+](=O)[O-])cc1,15.8 µM (active),
CSc1ccccc1OCc1cc(C(=O)N2C[C@H]3CC[C@H]2C3)no1,,-29.5% (inactive)
CCN1C(=O)[C@@H]2Cc3c([nH]c4ccccc34)C(c3ccc(OC)cc3)N2C1=S (stereo partly drawn),15.8 µM (active),
CCc1cc(SC#N)ccc1N,10 µM (active),
COc1ccc(CN2CCN(C(=O)CCC(=O)Nc3nnc(C4CCCCC4)s3)CC2)cc1F,12.6 µM (active),
COc1ccc(CN(CCC(c2ccccc2)c2ccco2)C(=O)c2ccco2)cc1 (stereo not drawn),10 µM (active),
Cc1ccc(Nc2nc(=O)c3cccnc3s2)c(Br)c1,,-21.6% (inactive)
CN1C[C@@H]2C[C@H]1CN2c1cc2c(cc1F)c(=O)c(C(=O)O)cn2C1CC1,3.55 µM (active),
COC(=O)[C@]1(CC(C)C)N[C@H](c2ccc(-c3ccc(F)cc3)c(OC)c2)[C@@H]2C(=O)N(C)C(=O)[C@@H]21,6.31 µM (active),
COc1cccc(NC(=O)c2oc3ccccc3c2NC(=O)C2CC2)c1,15.8 µM (active),
CCOc1c(Cl)cc(C(=O)Nc2ccccc2C(=O)O)cc1Cl,,-9.43% (inactive)
NC(=O)COc1ccc(NC(=O)CC23CC4CC(CC(C4)C2)C3)cc1,11.2 µM (active),
C=CCSC(=C(C#N)C#N)c1cc2c([nH]1)CCCC2,7.08 µM (active),

Compound,Potency,"activity change, negative = inhibition"
CN(CCc1ccccn1)C(=O)c1ccc(OC2CCN(CCc3ccccc3)CC2)cc1,14.1 µM (active),
Cc1ccc(NC(=O)CSc2nc3ccccc3c(=O)n2CCCN2CCCCC2)cc1Cl,7.94 µM (active),
COc1cc(/C=C2/CCC/C(=C\c3cc(O)c(OC)c(Cl)c3)C2=O)cc(Cl)c1O,11.2 µM (active),
COc1ccccc1N1CCN(C2CCCN(Cc3ccc(Cl)cc3)C2)CC1 (stereo not drawn),6.31 µM (active),
COc1cccc(/C=N/NC(=O)c2nc(-c3ccccc3)cc(-c3ccccc3)n2)c1O,6.31 µM (active),
Cc1ccccc1OCC(=O)NCCC1=CCCCC1,,-31.7% (inactive)
CCC(=O)N1CCc2cc(S(=O)(=O)N3CCN(c4cc(Cl)ccc4C)CC3)ccc21,,-15.3% (inactive)
Cc1cc(C)c(/C=C(\C#N)C(N)=S)c(C)c1,,-25.2% (inactive)
O=C(c1ccsc1)N1CCCC(N2CCN(c3cccc(C(F)(F)F)c3)CC2)C1 (stereo not drawn),14.1 µM (active),
O=C(Nc1nc(-c2ccccn2)cs1)C1COc2ccccc2O1 (stereo not drawn),6.31 µM (active),
O=C(CCl)Nc1ccc(S(=O)(=O)Nc2nccs2)cc1,2.24 µM (active),
CCCCN(CCCC)CCC(O)c1cc2c(Cl)cc(Cl)cc2c2cc(C(F)(F)F)ccc12 (stereo not drawn),0.0316 µM (active),
CCOC(=O)c1c(-c2ccc(F)cc2)csc1NC(=O)c1c(-c2ccccc2)noc1C,8.91 µM (active),
COc1ccc(C(C)=O)cc1CSc1nc2ccccc2c(=O)n1-c1ccccc1C,7.08 µM (active),
O=C(NC1CCCC1)C(c1ccncc1)N(Cc1ccco1)C(=O)c1ccc(-c2ccccc2)[nH]1 (stereo not drawn),11.2 µM (active),
CCN(CC)CCC[C@H](C)Nc1c2ccc(Cl)cc2nc2ccc(OC)cc12,0.178 µM (active),
Cc1ccc(C)c(SCc2noc(C(=O)NC(C)C)c2C(=O)O)c1,,-13.7% (inactive)
Cc1c(/C=N/Nc2nc3ccccc3[nH]2)c2ccccc2n1C,0.708 µM (active),
COc1cccc(NC(=O)CSc2nc3ccccc3nc2N2CCCC2)c1,14.1 µM (active),
COc1ccc2c(C)c(CCC(=O)NC3CC3)c(=O)oc2c1C,3.98 µM (active),
CCOC(=O)c1c[nH]c2cc(OCC(C)C)c(OCC(C)C)cc2c1=O,0.199 µM (active),
O=C(Nc1cccc([N+](=O)[O-])c1)c1ccc2nsnc2c1,,-9.9% (inactive)

Compound,Potency,"activity change, negative = inhibition"
Cc1ccc(C(=O)Nc2ccccc2SCC2CSc3nc4ccccc4c(=O)n32)cc1 (stereo not drawn),11.2 µM (active),
CC1=NNC(=O)/C1=C\c1cn(-c2ccccc2)nc1-c1cccs1,8.91 µM (active),
O=C(Nc1ccc(N2CCN(C(=O)c3ccccc3)CC2)cc1)c1ccc([N+](=O)[O-])o1,5.01 µM (active),
Oc1ccc(Cl)cc1CNc1cnc2ccccc2c1,12.6 µM (active),
CCCc1c(NC(=O)Nc2ccc(F)cc2)cnn1-c1ccccc1,15.8 µM (active),
COc1cccc(C(=O)NNc2c3ccccc3nc3ccccc23)c1,10 µM (active),
C=CCC1(O)C(=O)N2C(=C1C(=O)OCC)c1ccc3ccccc3c1CC2(C)C (stereo not drawn),11.2 µM (active),
Cc1ccc(-n2cc(CN3CCC(CO)(Cc4cccc(C(F)(F)F)c4)CC3)cn2)cc1,7.94 µM (active),
Cc1onc(NC(=O)c2ccc([N+](=O)[O-])o2)c1Br,12.6 µM (active),
CC(Sc1nc2cc(Cl)ccc2s1)C(=O)Nc1cccc(S(=O)(=O)N2CCOCC2)c1 (stereo not drawn),12.6 µM (active),
COc1ccc(N(CC(=O)NCCSCc2ccc(C)cc2)S(=O)(=O)c2ccccc2)cc1,12.6 µM (active),
CC#CC#Cc1cccc(=O)o1,8.91 µM (active),
Cc1ccc(OCC(=O)NNc2c3ccccc3nc3ccccc23)cc1,10 µM (active),
COc1ccc(-c2cn(-c3ccccc3)c3[n+]2CCS3)cc1,3.16 µM (active),
COC(=O)[C@@]1(Cc2ccc(F)cc2)[C@@H]2[C@@H](CC(=O)[C@H]2CC(=O)C(=O)N(C)C)CN1C(=O)c1ccccc1,11.2 µM (active),
Cc1ccc(C)c(N2CCN(S(=O)(=O)c3ccc4c(c3)NC(=O)CS4)CC2)c1,11.2 µM (active),
COc1ccccc1CNC(=O)c1ccc(-c2ccccc2Cl)o1,12.6 µM (active),
COc1ccc2[nH]c3c(NCCN(C(C)C)C(C)C)ncnc3c2c1,5.62 µM (active),
COc1ccccc1-n1nnnc1S(=O)(=O)Cc1ccc(Cl)cc1,12.6 µM (active),
O=C(O)c1nn(CCOc2ccc(Cl)cc2Cl)c(=O)c2ccccc12,,-10% (inactive)
NC1=NC[C@H](Cc2ccc(O)cc2)N1CCc1cccc(F)c1,7.94 µM (active),
O=C(c1ccc(CS(=O)c2ccccc2Cl)o1)N1CCN(c2ccccn2)CC1 (stereo not drawn),11.2 µM (active),

Compound,Potency,"activity change, negative = inhibition"
Cc1c(C(c2ccc(Br)cc2)c2c(C)n(C)n(-c3ccccc3)c2=O)c(=O)n(-c2ccccc2)n1C,12.6 µM (active),
COc1ccccc1CN1CCCC(CN(CCN(C)C)C(=O)c2ccc(C)cc2)C1 (stereo not drawn),15.8 µM (active),
O=C(NCc1ccco1)c1cc2sccc2n1Cc1ccc(F)cc1,12.6 µM (active),
O=C(Nc1ccc(C2=NCCN2)cc1)c1ccc(C(=O)Nc2ccc(C3=NCCN3)cc2)c(Cl)c1,0.891 µM (active),
CCOc1ccc2c(c1)OC(c1ccccc1)(C(F)(F)F)NC2=O (stereo not drawn),2 µM (active),
O=C(CSc1ccc(-c2cccnc2)nn1)Nc1ccccc1C(F)(F)F,,-11.1% (inactive)
CCCN1CCc2c(sc3nc(SCC)n(-c4ccccc4)c(=O)c23)C1,1.78 µM (active),
CCCNC(=O)c1nnsc1S(=O)(=O)c1ccc(Cl)cc1,,-15.3% (inactive)
O=C(N/N=C/c1ccc([N+](=O)[O-])cc1)c1cccc(N2CCCC2=O)c1,11.2 µM (active),
Cc1cccc(NC(=O)[C@H](Cc2c[nH]c3ccccc23)NC(=O)[C@@H]2Cc3ccccc3CN2)c1,10 µM (active),
Cn1nnnc1Sc1ncnc2scc(-c3cccs3)c12,12.6 µM (active),
COc1ccc(NC(=O)CCCn2cc([N+](=O)[O-])cn2)cc1,,-1.74% (inactive)
CCOc1ccc(N(C)C(=O)CCc2nnc3ccc(N4CCCCC4)nn23)cc1,11.2 µM (active),
Cc1cccc(NC(=O)CSc2nc3ccccc3nc2N2CCCCC2)c1,11.2 µM (active),
CCCN(CCC)CCNC(=O)C1c2ccccc2C(=O)N2CCc3ccccc3C12 (stereo not drawn),,-12.8% (inactive)
COc1cccc(/C=C2\SC(=O)N(CCC(=O)NC3CCS(=O)(=O)C3)C2=O)c1 (stereo not drawn),,-17.6% (inactive)
CCC(CC)COC(=O)C1=C(C)NC(=O)NC1c1ccccc1Br (stereo not drawn),12.6 µM (active),
C(=C\c1nc(N2CCCCCC2)c2ccccc2n1)/c1ccccc1,6.31 µM (active),
O=C(O)CCn1c(-c2ccccc2)cc2c1CCCC2=O,,-9.21% (inactive)
Cc1cc(Sc2nnc(/N=C/N(C)C)s2)c2ccccc2n1,10 µM (active),
CN(C)S(=O)(=O)c1cccc(NC(=S)N/N=C/c2cc(Br)ccc2O)c1,3.55 µM (active),
COc1ccc(NC(=S)N(CCCN2CCCCCC2)Cc2cccs2)cc1,11.2 µM (active),

# From PubChem BioAssay AID504850 (National Center for Advancing Translational Sciences (NCATS), 2011)
